Compound activity deposited in PubChem BioAssay by Broad Institute.
esBAF inh – SWI/SNF esBAF complex inhibition; mouse ES cells, Bmi1-luciferase knock-in reporter, 24 h; 100% = twice the neutral-well signal; AID 602393; 350,000 compounds, 2% hits; reporter increase, % at 12.5 µM; in the data active means activation above about 40%;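 further: 0% = median of the plate's neutral control wells and 100% = double that signal; a rise in the Bmi1 reporter signal indicates esBAF inhibition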
C2C12 statin – protects C2C12 myotubes from simvastatin toxicity | 330,000 compounds, 0.78% hits | ATP luminescence, 48 h; scaled: DMSO 0, geranylgeraniol control 100 | rescue of ATP level, % at 7.49 µM;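 active means mean ATP rescue above about 67%, or every replicate alone reaching that limit, limit read from the data, passing the limit was not always enough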;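 further: myotubes were challenged with 10 µM simvastatin during compound exposure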
MITF TRPM1 HTS – activators of MITF-driven TRPM1 promoter activity in SK-MEL-5 cells; SK-MEL-5 TRPM1-promoter luciferase, 24 h; % of positive control, neutral wells = 0; activation, % at 12.5 µM; 300,000 compounds, 0.75% hits;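 active means mean activation of at least 80% with every replicate also reaching 80%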;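 further: 0% = neutral control wells and 100% = parthenolide positive control wells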
Rtt109 HAT inh – C. albicans Rtt109 histone acetyltransferase inhibition; Q5AAJ8; purified Rtt109/Vps75, ThioGlo CoA-SH fluorescence, 4 h; inhibition, % at 34.9 µM; 330,000 compounds, 0.16% hits;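 active means inhibition of at least 50% in every replicate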
Target sequence (Q5AAJ8 whole entry, looked up): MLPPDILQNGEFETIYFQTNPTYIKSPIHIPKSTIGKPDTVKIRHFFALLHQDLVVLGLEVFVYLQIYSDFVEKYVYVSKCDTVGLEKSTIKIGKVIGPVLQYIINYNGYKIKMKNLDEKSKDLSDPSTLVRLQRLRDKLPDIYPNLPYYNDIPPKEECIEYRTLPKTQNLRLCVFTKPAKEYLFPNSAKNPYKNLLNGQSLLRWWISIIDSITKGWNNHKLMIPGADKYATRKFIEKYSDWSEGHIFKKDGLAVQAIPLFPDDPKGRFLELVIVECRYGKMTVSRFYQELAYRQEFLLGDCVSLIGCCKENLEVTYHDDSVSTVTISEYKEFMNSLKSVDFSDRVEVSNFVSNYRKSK
Wnt bcat act – activators of Wnt/beta-catenin signaling. Wnt/beta-catenin reporter cell assay, activator, plate reader. activation, % at 9.35 µM. 300,000 compounds, 1.2% hits; in the data active means activation above about 30%, passing the limit was not always enough;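 further: 0% = neutral control wells and 100% = positive control wells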
Active calls of the source: *; ? = inconclusive; . = no result given. A selection: hits, their analogues and other compounds. The true share with any hit is near 3.1%.

SMILES	esBAF inh	C2C12 statin	MITF TRPM1 HTS	Rtt109 HAT inh	Wnt bcat act
O=C1c2ccccc2C(=O)N1CN(C(=O)COc1ccccc1)c1ccc(F)cc1	3	114*	13	-1	-4
CCOc1ccccc1C(=O)Nc1cccc(-c2ccc(N3CCOCC3)nn2)c1	63*	-47	111*	4	?
CCC(CCC(=O)Nc1ccn(-c2ccccc2)n1)C(=O)O (stereo not given)	-4	121*	-1	-4	.
C[C@@H]1CN([C@@H](C)CO)C(=O)c2cc(-c3cccnc3)cnc2O[C@@H]1CN(C)C(=O)Nc1ccc2c(c1)OCO2	-4	5	.	.	.
COc1ccc(OCCCSc2ncccn2)cc1	57*	6	113*	1	.
O=C1c2ccccc2C(=O)N1CCSc1ccccc1	50*	-1	.	-2	.
c1ccc(OCCCn2nnc(-c3ccc(N4CCOCC4)cc3)n2)cc1	7	31	20	23	-3
Cc1ccc(S(=O)(=O)NN=Cc2ccccc2Cl)cc1	-6	3	.	.	34*
C=CCOc1ccc2c(OC)c3ccoc3nc2c1OC	48*	92*	27	0	35*
Cc1ccc(C2CC(=O)c3cnc(N4CCc5ccccc5C4)nc3C2)cc1 (stereo not given)	-5	19	-3	5	.
COc1ccc(NC(=O)N(C)C[C@H]2Oc3c(NC(=O)c4ccc(-c5nccs5)cc4)cccc3C(=O)N([C@@H](C)CO)C[C@H]2C)cc1	6	.	.	.	.
Fc1ccccc1CSc1ccc(-c2ccco2)nn1	.	.	95*	-4	11
CN(Cc1ccccn1)C(=O)c1ccc2nc(Cc3cccc(Cl)c3)oc2c1	.	.	16	-3	0
CCNC(=O)C[C@@H]1CC[C@@H]2[C@H](COC[C@@H](O)CN2Cc2ccc(Cl)c(Cl)c2)O1	11	26	.	.	.
CCCNC(=O)N[C@H]1C=C[C@H](CC(=O)NC2CCCCC2)O[C@H]1CO	0	-2	.	.	.
Nn1c(SCc2ccccc2)nc2ccccc21	54*	10	?	2	28
COc1ccc2nc(-c3ccccc3)nc(C3CCCCC3)c2c1	16	18	15	5	-8
CCCC(CCC(=O)Nc1ccc(C(=O)OC)cc1)C(=O)O (stereo not given)	-3	-2	-3	29	0
O=C(C[C@H]1C=C[C@H](NS(=O)(=O)c2ccc(F)cc2)[C@@H](CO)O1)NCCN1CCCCC1	3	-2	.	.	.
O=C(C[C@@H]1CC[C@H](NC(=O)NC2CCCCC2)[C@H](CO)O1)NCc1ccc(Cl)cc1	2	4	.	.	.
O=C(Nc1ccccc1)Nc1cccc2cccnc12	85*	-6	.	11	.
COc1ccc(Cc2nc3ccc(C(=O)N4C[C@@H](C)O[C@@H](C)C4)cc3o2)cc1OC	69*	0	75	-3	9
O=C(CSCCO)N1CCc2ccccc21	-3	116*	1	-3	1
COc1ccc(-c2noc(CN(C)C3CCOCC3)n2)cc1	.	.	16	-1	0
CCCCOc1ccc(-c2nc(-c3cccnc3)no2)cc1	7	22	99*	3	.
SMILES	esBAF inh	C2C12 statin	MITF TRPM1 HTS	Rtt109 HAT inh	Wnt bcat act
C=C(C)Cn1c(=S)[nH]c2ccccc2c1=O	1	144*	8	5	0
COC(=O)CCCC(=O)N1CCOCCN(C(=O)CCCC(=O)OC)CCOCC1	-1	110*	6	-8	-1
COc1ccc(C(=O)O)c(OC)n1	-5	-5	-4	-10	-2
C[C@H]1CN([C@@H](C)CO)S(=O)(=O)c2ccc(/C=C/c3ccccc3)cc2O[C@@H]1CN(C)Cc1ccccc1	-2	-21	.	.	.
COc1cc(OC)cc(-c2noc(-c3csc([C@H]4C[C@H](O)[C@@H](CO)O4)n3)n2)c1	71*	0	.	.	39*
CC(=O)Nc1ccc(N=Nc2ccccc2)cc1[N+](=O)[O-]	56*	-2	.	.	-1
Cc1nc(COC(=O)c2c(C)nn(-c3ccccc3)c2C)cs1	58*	6	86*	-5	28
COc1ccc(CN(C)C[C@@H]2OCCCC[C@@H](C)Oc3ccc(NS(C)(=O)=O)cc3C(=O)N([C@H](C)CO)C[C@H]2C)cc1	0	7	.	.	.
N#CCCn1c(=O)n(CCC#N)c2ccccc21	.	.	6	-10	0
CCOC(=O)C1CCCN(C(=O)/C=C/c2ccccc2)CC1 (stereo not given)	-8	0	.	.	.
Cc1ccc(NC(=O)c2cc(C)on2)cc1	28	-43	97*	-2	.
CNC(=O)C[C@@H]1CC[C@H]2[C@@H](COc3ccc(NC(=O)c4ccccc4Cl)cc3C(=O)N2C)O1	12	-9	.	.	.
Nc1c2c(nc3ccccc13)CCCC2	-4	0	9	5	-3
CC1(C)CC(=O)C(/C=N/n2cnc3ccccc3c2=O)=C(O)C1	49*	4	.	11	.
c1ccc2c(c1)CCN(c1nc3cc4c(cc3s1)OCO4)C2	-25	-17	.	0	.
COc1ccc(-c2cnc3c(c2)C(=O)N([C@H](C)CO)C[C@H](C)[C@H](CN(C)S(=O)(=O)c2ccc(F)cc2)O3)cc1	17	102*	.	.	.
Cc1ccc(NC(=O)COC(=O)c2c(C)nn(-c3ccccc3)c2C)cc1	-3	9	2	-3	-1
CCn1c(/C=C/c2ccccc2)nc2ccccc21	-7	-77	5	-9	.
CN(C)CC(=O)N1[C@@H]2c3ccc(-c4ccccc4)c(=O)n3C[C@@H]2[C@@H](CO)[C@@H]1C(=O)NC1CCC1	-4	0	.	.	.
C[C@H]1CN([C@@H](C)CO)C(=O)Cc2cc(NC(=O)Nc3ccccc3)ccc2O[C@H]1CN(C)C(=O)Nc1ccccc1	-5	4	.	.	.
O=[N+]([O-])c1cc(/C=N/NC(=S)Nc2ccccc2Cl)ccc1Cl	46*	-4	-64	6	-7
COc1cccc(C(=O)NNC(=O)CCC(=O)O)c1	.	.	2	54*	1
Cc1c(C(=O)N2CCOCC2)oc2ccc(S(=O)(=O)N3CCCC3)cc12	-3	121*	6	-12	2
COc1ccc(C(=O)CC(=O)C(=O)Nc2cccc(F)c2)cc1	10	9	-3	-1	2
Cc1ccc(-c2csc(NC(=O)c3ccc([N+](=O)[O-])o3)n2)cc1	9	91*	-44	.	1
C[C@H](CO)N1C[C@H](C)[C@@H](CN(C)CC2CCCCC2)Oc2ccc(NC(=O)Nc3cccc4ccccc34)cc2C1=O	-5	96*	.	.	.
C[C@H](CO)N1C[C@H](C)[C@@H](CN(C)S(=O)(=O)c2ccccc2)OCCCC[C@H](C)Oc2ccc(N(C)C)cc2C1=O	7	92*	.	.	.
